# Measurements reported in PubChem BioAssay (Tox21).
# Values joined by “and” are separate entries in the source; they are usually repeats but may differ in a detail not shown here. Identical values can stand only once. Inconclusive results are not listed. Entries that show only a call come without a potency. Active and inactive are the calls of the source. The call rests on the fitted dose curve; in most records, active means well fitted activation curve with a large enough effect in the repeat runs; inconclusive means weak or mixed curves; inactive means flat fitted curve, though single readings scatter.
# Test: A CellTox Green Cytotoxicity Assay to monitor cytotoxicity in HepG2 cells - 8 hour (AID 1224890); further: nearly all actives have a fitted effect of over 45% in size
# Details: CellTox Green fluorescence; series mostly up to 76.8 µM
# Source text: National Center for Advancing Translational Sciences [NCATS]
# NIH Chemical Genomics Center [NCGC]
# U.S. Environmental Protection Agency [EPA]
# National Institutes of Environmental Health Sciences [NIEHS]
# National Toxicology Program [NTP]
# Cell-based models are critical for drug discovery. Determining the natural cytotoxic effects resulting from test compounds is an essential research activity. A CellTox Green Cytotoxicity Assay to monitor cytotoxicity in real time of continues cell culture during 40 hours of the compound treatment was used to screen Tox21 10K library compounds in HepG2 cells. CellTox Green Cytotoxicity Assay is a nonlytic, homogeneous, biofluorescent method to measure cytotoxicity in cell culture after experimental manipulation. The assay system uses a proprietary asymmetric cyanine dye that is excluded from viable cells but preferentially stains the dead cell's DNA. […] Viable cells produce no appreciable increases in fluorescence. Therefore, the fluorescence signal produced by the binding interaction with dead cell DNA is proportional to cytotoxicity.
# The mixture of HepG2 cell suspension and reagents were dispensed at 600cells/6 ul/well in 1536-well tissue culture treated black solid bottom plates using a Multidrop dispenser. After the assay plates were incubated at a 37 C/5% CO2 incubator for 5 hours, 23 nL of compounds dissolved in DMSO, positive and negative controls was transferred to the assay plate by a pintool work station. The plates were incubated at 37 C for 40 hours. The fluorescence intensity were measured at 0h, 8h, 16h, 24h, 32h and 40h time points using ViewLux plate reader during compound treatment.
SMILES,Potency,cytotoxicity increase
ON=C1CCCCC1,inactive,–
CC(=O)c1ccccc1,inactive,–
CC(=O)OCC(=O)[C@@]12N=C(C)O[C@@H]1C[C@H]1[C@@H]3CCC4=CC(=O)C=C[C@]4(C)[C@H]3[C@@H](O)C[C@@]12C,inactive,–
COc1cc(Cc2cnc(N)nc2N)cc(OC)c1OC,inactive,–
CN(C)CCC(c1ccccc1)c1ccccn1 (stereo not given),inactive,–
CCCCCCCC(=O)OC,inactive,–
O=[N+]([O-])c1ccc(/C=C/c2ccc([N+](=O)[O-])cc2S(=O)(=O)O)c(S(=O)(=O)O)c1,inactive,–
CCN(CC)c1ccc(C(=O)c2ccccc2C(=O)O)c(O)c1,inactive,–
O=C(O)CCCCCCCCCCC(=O)O,inactive,–
CCCC(C)=O,inactive,–
COc1ccc(Cl)cc1C(=O)NCCc1ccc(S(=O)(=O)NC(=O)NC2CCCCC2)cc1,inactive,–
CC(=O)Nc1ccccc1,inactive,–
CCCCCCCCCCCCCCCO,inactive,–
Cc1cccc(O)c1,inactive,–
CCC(O)OCCCOC (stereo not given),inactive,–
NNc1nncc2ccccc12,inactive,–
CN(C)CCCN,inactive,–
CC(C)c1ccc(S(=O)(=O)O)cc1,inactive,–
Oc1cccc2ccccc12,inactive,–
FC(F)(F)c1ccc(Cl)c(Cl)c1,inactive,–

SMILES,Potency,cytotoxicity increase
CCCCCC1=CCCC1=O,inactive,–
COCCCOc1ccnc(CS(=O)c2nc3ccccc3[nH]2)c1C (stereo not given),inactive,–
C=CCOC(=O)c1ccccc1C(=O)OCC=C,inactive,–
O=C(O)CC(C(=O)O)C(CC(=O)O)C(=O)O (stereo not given),inactive,–
O=P(OC(CCl)CCl)(OC(CCl)CCl)OC(CCl)CCl,inactive,–
Cc1cnc(C(=O)NCCc2ccc(S(=O)(=O)NC(=O)NC3CCCCC3)cc2)cn1,inactive,–
C=CCNC(N)=S,inactive,–
O=C(O)c1cc(O)c(O)c(O)c1,inactive,–
CCc1cccc(C)c1N,inactive,–
CCCCCCCCCCCCS,inactive,–
O=c1[nH]c(=O)n([C@H]2C[C@H](O)[C@@H](CO)O2)cc1Br,inactive,–
CCCCN(CCCC)CCCC,inactive,–
CC1CCC(C(C)C)C(O)C1 (stereo not given),inactive,–
O=C(O)c1ccccc1C(c1ccc(O)cc1)c1ccc(O)cc1,inactive,–
CCCCCCCCCC,inactive,–
CC1=C(C)S(=O)(=O)CCS1(=O)=O,inactive,–
CCCCCCCCCCCCCCO,inactive,–
Cc1ccc(N(C)C)cc1,inactive,–
CCN(CC)CCCC(C)Nc1ccnc2cc(Cl)ccc12 (stereo not given),–,3.33% [at 6.97 µM] (inactive) and 10.4% [at 15.8 µM] (inactive)
CN(C)CCC(c1ccc(Cl)cc1)c1ccccn1 (stereo not given),inactive,–
